Data on 9 molecules can be found in PubChem BioAssay (NCI).

The structures appear in SMILES notation. About 83,000 compounds went through this panel and 20% of them were active in at least one assay; those are over-represented in the sample as a whole.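 Method: cells in 96-well plates; compound added at one concentration; 48 h incubation; percent growth measured; values under 10 scored active.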 A number with no mark means an inactive call. Calls of active or inactive are those of the source.

Some test systems named below: K-562 leukemia; MALME-3M melanoma; MDA-MB-231 breast; RXF 393 renal; SF-268 CNS; SF-295 CNS; SF-539 CNS; UACC-257 melanoma; M14 melanoma; HCT-15 colon; HT29 colon; SNB-19 CNS; U251 CNS; SK-MEL-5 melanoma; UACC-62 melanoma; LOX IMVI melanoma; SK-MEL-28 melanoma; SK-MEL-2 melanoma; SNB-75 CNS; PC-3 prostate.
Test in all cases: NCI-60 one-dose screen, 48 h (100 = growth as untreated, 0 = no growth, -100 = all killed)
Common to all, as to conditions: 10 µM unless noted

Take `CC(=O)c1cc(C(=O)c2ccc3c(c2)Sc2ccccc2N3)c2c(C)cc(C)cn12`: the growth with K-562 leukemia was 4.47% (active); in the assay on MALME-3M melanoma, 69.6%; in the assay with MDA-MB-231 breast, -13.5% (active); with RXF 393 renal, 34.3%; in the assay on SF-268 CNS, 11.9%; with SF-295 CNS, -1.02% (active). Further, the growth was -2.53% (active) in the assay on SF-539 CNS; 26.9% with UACC-257 melanoma; 9.62% (active) in the assay with M14 melanoma; 15% in the assay with HCT-15 colon; -15% (active) in the assay on HT29 colon; 36.5% in the assay on SNB-19 CNS. For the same molecule, the growth in the assay with U251 CNS is 14.6%; in the assay on SK-MEL-5 melanoma it was -36.5% (active); in the assay on UACC-62 melanoma it was 23.1%; in the assay with LOX IMVI melanoma, 16.6%; with SK-MEL-28 melanoma, 40.4%; in the assay with SK-MEL-2 melanoma, 26.3%.

In the case of `COc1ccc(-c2c(-c3cc(OC)c(OC)c(OC)c3)noc2N)cc1`, the growth is 11.8% in the assay on K-562 leukemia; 67.5% in the assay on MALME-3M melanoma; 17.1% in the assay on MDA-MB-231 breast; 26.5% in the assay on RXF 393 renal; 23.8% in the assay on SF-268 CNS; 8.4% (active) in the assay with SF-295 CNS. For the same molecule, the growth is 19.3% with SF-539 CNS; 77.5% in the assay with UACC-257 melanoma; 15.2% in the assay on M14 melanoma; 28% in the assay on HCT-15 colon; 52.7% in the assay on SNB-75 CNS; 38.7% with SNB-19 CNS. Also, the growth with U251 CNS was 22.2%; in the assay on PC-3 prostate, 21.8%; in the assay with SK-MEL-5 melanoma, -60.7% (active); in the assay with UACC-62 melanoma, 43.9%; with LOX IMVI melanoma it was 17.6%; in the assay on SK-MEL-28 melanoma, 58.6%. In the assay with SK-MEL-2 melanoma, the growth was 72.6%.

On to `COC1=CC(c2ccc[nH]2)=N/C1=C\c1[nH]c(C)c(C(=O)CCC(=O)Oc2ccc3c(c2)CCC2C3CC[C@]3(C)C(=O)CC[C@@H]23)c1C` (some centres undefined), for which the growth in the assay with K-562 leukemia was 39.2%; in the assay with MALME-3M melanoma, 103%; in the assay on MDA-MB-231 breast it was 1.14% (active); with RXF 393 renal, 93.1%; in the assay with SF-268 CNS, 52.6%; in the assay with SF-295 CNS it was 86.4%. For the same molecule, the growth with SF-539 CNS was 83.7%; with UACC-257 melanoma, 106%; with M14 melanoma, 104%; in the assay on HCT-15 colon, 45.6%; in the assay on HT29 colon it was 26.8%; with SNB-19 CNS, 95.4%. For the same molecule, the growth in the assay on U251 CNS is 53%; in the assay on PC-3 prostate, 60.6%; in the assay with SK-MEL-5 melanoma, 78%; in the assay on UACC-62 melanoma, 65%; in the assay on SK-MEL-28 melanoma, 97.3%; in the assay on SK-MEL-2 melanoma, 91.3%.

As for `Cc1ccc(C(O)C2=CC(=O)c3ccccc3C2=O)cc1` (centres undefined), the growth is 112% in the assay with K-562 leukemia; 107% in the assay on MALME-3M melanoma; 71.1% in the assay on MDA-MB-231 breast; 109% with RXF 393 renal; 107% with SF-268 CNS; 97.6% with SF-295 CNS. Moreover, the growth in the assay on SF-539 CNS was 95.3%; in the assay with UACC-257 melanoma, 102%; with M14 melanoma, 95.7%; in the assay on HCT-15 colon, 93.3%; in the assay on HT29 colon it was 107%; in the assay with SNB-19 CNS, 102%. The growth in the assay on U251 CNS is 96%; in the assay with PC-3 prostate, 89.4%; with SK-MEL-5 melanoma, 97.7%; with UACC-62 melanoma, 90.5%; in the assay on SK-MEL-28 melanoma, 112%; with SK-MEL-2 melanoma it was 116%.

Take `Cc1cc(Cl)ccc1Nc1nc(C(F)(F)F)ccc1C(=O)NCC(=O)N/N=C/c1c(Cl)cccc1Cl`: the growth was 50.2% with K-562 leukemia; 92.2% in the assay with MALME-3M melanoma; 61.6% with MDA-MB-231 breast; 107% in the assay with RXF 393 renal; 31% in the assay on SF-268 CNS; 54.2% with SF-295 CNS. For the same molecule, the growth in the assay on SF-539 CNS was 79.4%; in the assay on UACC-257 melanoma it was 149%; in the assay with M14 melanoma it was 75.8%; in the assay on HCT-15 colon it was 60.8%; in the assay with SNB-75 CNS, 97.7%; in the assay with SNB-19 CNS it was 90.5%. The growth with U251 CNS is 67.7%; with PC-3 prostate, -16.1% (active); in the assay on SK-MEL-5 melanoma, 70.5%; in the assay with UACC-62 melanoma, 63%; in the assay with LOX IMVI melanoma, 56.3%; in the assay on SK-MEL-28 melanoma, 85.7%. Also, the growth in the assay with SK-MEL-2 melanoma was 98.2%.

For `COC(=O)C[C@@H]1CC=CC(=O)/C1=C(O)/C=C/c1ccccc1`, the growth in the assay on K-562 leukemia was 3.07% (active); in the assay on MALME-3M melanoma, -60% (active); in the assay with MDA-MB-231 breast it was -63% (active); in the assay with RXF 393 renal, -83.6% (active); in the assay with SF-268 CNS it was 22.3%; in the assay on SF-295 CNS, -14.6% (active). In addition, the growth in the assay on SF-539 CNS was -39.1% (active); with UACC-257 melanoma it was -39.3% (active); in the assay with M14 melanoma it was -70.2% (active); with HCT-15 colon, -53.9% (active); in the assay with HT29 colon, -65.3% (active); in the assay on SNB-19 CNS it was 2.77% (active). The growth with U251 CNS is -67.4% (active); in the assay on PC-3 prostate, 3.43% (active); with SK-MEL-5 melanoma, -97.8% (active); with UACC-62 melanoma it was -67.5% (active); in the assay with LOX IMVI melanoma, -93.3% (active); with SK-MEL-28 melanoma, -35.5% (active). Also, the growth in the assay with SK-MEL-2 melanoma was -22% (active).

As to `O=C1N(C2CCCCC2)C(=O)N1C1CCCCC1`, the growth is 55.3% in the assay on K-562 leukemia; -16.9% (active) with MALME-3M melanoma; 64.3% in the assay with MDA-MB-231 breast; 43.2% in the assay with RXF 393 renal; 65.3% in the assay with SF-268 CNS; -27.9% (active) in the assay on SF-295 CNS. In addition, the growth with SF-539 CNS is 26.5%; in the assay with UACC-257 melanoma it was 22.8%; with M14 melanoma it was 30.4%; with HCT-15 colon it was 52.7%; in the assay with HT29 colon, 44.9%; in the assay with SNB-19 CNS, 68.6%. The growth is 48% in the assay on U251 CNS; -3% (active) in the assay on PC-3 prostate; 16.9% in the assay with SK-MEL-5 melanoma; 38.9% with UACC-62 melanoma; 31% in the assay with LOX IMVI melanoma; -7.37% (active) with SK-MEL-2 melanoma.

For the molecule `CCCCCCCCCCCCCCCCCc1nccn1CCO`, the growth in the assay on K-562 leukemia is 3.81% (active); in the assay with MALME-3M melanoma it was 89.7%; in the assay on MDA-MB-231 breast it was 69.6%; with RXF 393 renal, 72.3%; in the assay on SF-268 CNS it was 73.5%; in the assay with SF-295 CNS, 144%. The growth was 66.5% with SF-539 CNS; 90.2% with UACC-257 melanoma; 64.9% in the assay with M14 melanoma; 8.52% (active) in the assay on HCT-15 colon; 13.6% in the assay with HT29 colon; 66.9% in the assay with SNB-19 CNS. In addition, the growth was 33.7% with U251 CNS; 55.9% with PC-3 prostate; 70.4% in the assay on SK-MEL-5 melanoma; 92.4% with UACC-62 melanoma; -44.4% (active) in the assay with LOX IMVI melanoma; 82.2% in the assay with SK-MEL-2 melanoma.

For `c1coc([C@@H]2C[C@@H]3Cc4ccc5ccccc5c4N2O3)c1`, the growth in the assay on K-562 leukemia is 102%; in the assay on MALME-3M melanoma, 97.7%; with MDA-MB-231 breast, 108%; with RXF 393 renal, 94.2%; in the assay on SF-268 CNS, 111%; in the assay on SF-295 CNS, 101%. For the same molecule, the growth in the assay on SF-539 CNS is 99.6%; with UACC-257 melanoma it was 99.2%; with M14 melanoma it was 108%; in the assay with HCT-15 colon it was 99.5%; with SNB-75 CNS, 89.2%; with SNB-19 CNS, 104%. Further, the growth is 102% in the assay on U251 CNS; 101% in the assay on SK-MEL-5 melanoma; 103% with UACC-62 melanoma; 103% with LOX IMVI melanoma; 111% in the assay with SK-MEL-28 melanoma.
